Laboratory results: PubChem BioAssay (EPA / NIEHS)
Active and inactive are the calls of the source. Rule for the calls: active = hit-call score of the fitted dose curve at least 0.9, where 1 is the maximum; inactive = score below 0.9.

Assays:
[1] = APR_HepG2_MicrotubuleCSK_72hr: Apredica 72-hour HepG2 Assay for Microtubule CSK Stabilty (AID 2282919); settings: HepG2 microtubule cytoskeleton, high-content imaging, actives raise or lower the signal
How it was run: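 HepG2, 72 hr cmpd exposure, 0.39–200 uM (10 pts, duplicate), 0.5% DMSO. 3.7% formaldehyde fix, 0.5% Triton perm, anti-alpha-tubulin/Cy5 plus Hoechst. HCS fluorescence intensity; bidirectional fit vs DMSO baseline; taxol as positive control.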

[2] = APR_HepG2_P-H2AX_24hr: Apredica 24-hour HepG2 Assay for H2AX Phosphorylation (AID 2282920); settings: high-content imaging, actives raise or lower the signal
How it was run: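 Human HepG2 liver cells, treated 24 hr with test chemicals (0.39–200 uM, final DMSO 0.5% v/v), are fixed and co-stained for phospho-H2A.x and c-Jun with Hoechst. Imaged intensity is fitted in both directions against DMSO controls.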

[3] = APR_HepG2_StressKinase_72hr: Apredica 72-hour HepG2 Assay for Stress Kinase (AID 2282921); settings: HepG2 stress kinase (phospho-c-Jun) imaging, actives raise or lower the signal
How it was run: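 Phospho-c-Jun immunofluorescence measured by high-content imaging at 20x, six fields per well; bidirectional curve fitting against DMSO as baseline. Dosing: 0.39–200 uM, 72 h, 0.5% DMSO final.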

[4] = APR_HepG2_StressKinase_24hr: Apredica 24-hour HepG2 Assay for Stress Kinase (AID 2282922); settings: HepG2 stress kinase (phospho-c-Jun) imaging, actives raise or lower the signal
How it was run: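 Read-out: phospho-c-Jun immunofluorescence (Cy3 secondary) quantified by high-content imaging at 20x, nuclei defined by Hoechst 33342. Human HepG2 liver cells dosed 24 hr, 0.39–200 uM, DMSO 0.5% v/v; gain or loss of signal fitted relative to DMSO.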

[5] = APR_HepG2_MitoMass_72hr: Apredica 72-hour HepG2 Assay for Mitochondrial Mass (AID 2282924); settings: high-content imaging, actives raise or lower the signal;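 note: MitoTracker Red CMXRos stain intensity per cell imaged as mitochondrial mass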
How it was run: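 Read-out: MitoTracker Red fluorescence intensity from automated imaging (20x, six fields per well) in human HepG2 liver cells. Dosing ran 72 hr, 0.39–200 uM, 0.5% DMSO; bidirectional curve fitting versus DMSO baseline.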

[6] = APR_HepG2_NuclearSize_72hr: Apredica 72-hour HepG2 Assay for Nuclear Size (AID 2282925); settings: high-content imaging, actives raise or lower the signal
How it was run: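 Read-out: nuclear diameter from Hoechst 33342 images (ArrayScan, 20x, six fields/well), via cell-cycle image analysis. HepG2 were dosed 0.39–200 uM for 72 hr in 0.5% DMSO. Bidirectional fit relative to DMSO.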

[7] = ATG_CRE_CIS: Attagene CIS-FACTORIAL HepG2 Assay for human cAMP Responsive Element (CRE) binding protein 3 (AID 2282926); settings: HepG2 CRE cis-reporter, Attagene multiplexed mRNA; actives raise or lower the signal
How it was run: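 Liver-derived HepG2, transfected with a CRE-containing reporter panel, exposed 24 h; transcript levels sized and quantified by capillary electrophoresis of labelled amplicons; signal changes either way referenced to vehicle.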

[8] = target: CCAAT/enhancer-binding protein beta (Homo sapiens) (UniProt P17676); test: ATG_C_EBP_CIS: Attagene CIS-FACTORIAL HepG2 Assay for human CCAAT/Enhancer Binding Protein (C/EBP) beta (AID 2282927); settings: HepG2 Attagene cis-factorial transcription factor reporter; actives raise or lower the signal
How it was run: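 Transiently transfected HepG2 (MRTU library, endogenous TF-driven promoters); 24 h dosing; total RNA → oligo(dT) RT → PCR → 6-FAM primer extension → HpaI digest → CE; fit bidirectionally vs DMSO.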

[9] = ATG_DR4_LXR_CIS: Attagene CIS-FACTORIAL HepG2 Assay for human Liver X Receptor (LXR), DR4 submotif (AID 2282929); settings: HepG2 Attagene DR4 cis-reporter, mRNA transcription; actives raise or lower the signal
How it was run: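 After transient transfection with multiplexed cis-promoter reporter units, HepG2 cells received test chemicals for 24 h. Reporter mRNA induction, detected by fluorescence after RT-PCR and capillary electrophoresis, was scored relative to DMSO.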

[10] = target: Aryl hydrocarbon receptor (Homo sapiens) (UniProt P35869); test: ATG_Ahr_CIS: Attagene CIS-FACTORIAL HepG2 Assay for human Aryl Hydrocarbon Receptor (Ahr) (AID 2282930); settings: HepG2 AhR cis-factorial reporter transcription; actives raise or lower the signal
How it was run: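 Read-out: reporter mRNA quantified by RT-PCR with fluorescent primer extension and capillary electrophoresis. Human HepG2 liver cells carried transfected cis-promoter reporter units and were exposed to chemical for 24 h; gain or loss fitted relative to DMSO.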

[11] = ATG_AP_1_CIS: Attagene CIS-FACTORIAL HepG2 Assay for human Activator Protein 1 (AP-1) (AID 2282931); settings: HepG2 Attagene cis-factorial AP-1 reporter mRNA; actives raise or lower the signal
How it was run: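 After 24 h incubation with test chemical, RNA from transfected HepG2 cells was reverse-transcribed, amplified, fluorescently labelled and digested before capillary electrophoresis. Reporters were driven by cis-regulatory promoters; activity fitted bidirectionally versus DMSO.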

[12] = ATG_AP_2_CIS: Attagene CIS-FACTORIAL HepG2 Assay for human Activator Protein 2 (AP-2) (AID 2282932); settings: HepG2 AP-2 cis-reporter, Attagene transcription factor profiling; actives raise or lower the signal
How it was run: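 Read-out: fluorescent reporter mRNA via RT-PCR and capillary electrophoresis, 24 h post-dose in transiently transfected HepG2. Endogenous factors drive cis-promoter reporters; gain or loss of signal fitted bidirectionally against DMSO.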

[13] = target: Retinoic acid receptor alpha (Homo sapiens) (UniProt P10276); test: ATG_DR5_RAR_CIS: Attagene CIS-FACTORIAL HepG2 Assay for human Retinoic Acid Receptor Alpha (RARE), DR5 submotif (AID 2282934); settings: HepG2 Attagene cis-factorial RARE DR5 reporter, mRNA; actives raise or lower the signal;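 for AC50: reporter responds to endogenous RAR alpha beta and gamma in HepG2 not RARA alone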
How it was run: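 Read-out: DR5-driven reporter transcript measured by RT-PCR, 6-FAM primer extension, HpaI digest and capillary electrophoresis. Human HepG2 liver cells carry transiently transfected cis-element reporter constructs; dosing lasts 24 h. Gain or loss of signal fitted against DMSO baseline.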

[14] = target: Transcription factor E2F1 (Homo sapiens) (UniProt Q01094); test: ATG_E2F_CIS: Attagene CIS-FACTORIAL HepG2 Assay for human E2F Transcription Factor 1 (AID 2282935); settings: HepG2 Attagene cis-reporter, E2F reporter RNA transcripts; actives raise or lower the signal
How it was run: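 Transient MRTU transfection of HepG2; 24 h compound exposure; RNA → oligo(dT) RT → PCR → FAM label → HpaI cut → CE fluorescence. Gain/loss of signal fit against DMSO.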

[15] = ATG_E_Box_CIS: Attagene CIS-FACTORIAL HepG2 Assay for human Enhancer Box (E-box) (AID 2282936); settings: HepG2 E-box cis-reporter transcription, actives raise or lower the signal
How it was run: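 Transiently transfected HepG2, endogenous TF-driven reporters, 24 h dosing. Readout: RT-PCR plus capillary electrophoresis of fluorescent reporter fragments. Gain or loss of signal fitted bidirectionally against DMSO baseline.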

[16] = ATG_M_61_CIS: Attagene CIS-FACTORIAL HepG2 Assay for M61 Transcription Factor (Internal Marker) (AID 2282937); settings: HepG2 Attagene CIS-FACTORIAL M61 internal marker reporter; actives raise or lower the signal
How it was run: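 Using transiently transfected HepG2 liver cells, reporter transcript levels were assessed 24 h post-dosing by RT-PCR and capillary electrophoresis. Changes in either direction were fitted relative to DMSO controls.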

[17] = ATG_EGR_CIS: Attagene CIS-FACTORIAL HepG2 Assay for human Early Growth Response 1 (EGR1) (AID 2282938); settings: HepG2 Attagene CIS-FACTORIAL EGR reporter mRNA; actives raise or lower the signal
How it was run: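 Fluorescent capillary-electrophoresis signal of reporter cDNA fragments serves as read-out. HepG2 cells bear transiently transfected cis-promoter reporter units and are exposed 24 h; gain- or loss-of-signal is fitted against DMSO.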

[18] = ATG_BRE_CIS: Attagene CIS-FACTORIAL HepG2 Assay for human Bone Morphogenetic Protein (BMP) Response Element (BRE) (AID 2282933); settings: HepG2 BMP response element reporter, Attagene transcription factor profiling; actives raise or lower the signal
How it was run: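 Endogenous transcription factor activity at a BMP response element was monitored in transfected HepG2 cells 24 h after dosing. Fluorescent RT-PCR products were resolved by capillary electrophoresis, and activity was fitted in both directions versus DMSO.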

[19] = ATG_CMV_CIS: Attagene CIS-FACTORIAL HepG2 Assay for human CMV (Internal Marker) (AID 2282928); settings: HepG2 CMV promoter reporter, transcription factor profiling; actives raise or lower the signal;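 note: endpoint acts as a background internal control marker rather than a target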
How it was run: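 24 h chemical treatment, HepG2 with transient multi-reporter transfection; RNA → oligo(dT) RT → PCR → 6-FAM extension → HpaI digest → CE fluorescence. Bidirectional fit, DMSO negative control.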

Measured: AC50

Chain of Aryl hydrocarbon receptor (Homo sapiens) (P35869 whole entry, looked up): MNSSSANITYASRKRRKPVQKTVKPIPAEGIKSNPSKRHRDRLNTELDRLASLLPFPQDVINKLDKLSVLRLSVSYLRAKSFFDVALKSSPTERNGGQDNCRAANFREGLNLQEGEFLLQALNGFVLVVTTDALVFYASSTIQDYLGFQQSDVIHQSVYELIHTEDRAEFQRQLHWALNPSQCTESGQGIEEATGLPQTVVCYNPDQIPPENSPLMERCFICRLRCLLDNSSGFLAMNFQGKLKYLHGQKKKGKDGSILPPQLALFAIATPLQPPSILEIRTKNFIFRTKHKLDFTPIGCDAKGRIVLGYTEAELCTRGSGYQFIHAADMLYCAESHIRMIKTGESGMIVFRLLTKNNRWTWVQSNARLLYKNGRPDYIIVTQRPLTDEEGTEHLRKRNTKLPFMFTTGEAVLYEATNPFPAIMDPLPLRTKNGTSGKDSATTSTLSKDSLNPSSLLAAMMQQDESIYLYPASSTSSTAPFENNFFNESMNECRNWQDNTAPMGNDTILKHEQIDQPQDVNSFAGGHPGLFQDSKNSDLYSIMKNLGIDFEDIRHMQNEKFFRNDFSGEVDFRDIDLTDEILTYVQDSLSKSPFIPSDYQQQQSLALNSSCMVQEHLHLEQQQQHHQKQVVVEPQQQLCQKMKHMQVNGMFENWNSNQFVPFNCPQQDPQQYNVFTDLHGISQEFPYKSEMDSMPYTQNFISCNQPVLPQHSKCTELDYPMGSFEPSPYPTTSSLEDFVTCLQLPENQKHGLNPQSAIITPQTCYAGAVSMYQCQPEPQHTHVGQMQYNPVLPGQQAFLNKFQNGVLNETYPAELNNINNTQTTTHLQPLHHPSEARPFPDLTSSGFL
Chain of Retinoic acid receptor alpha (Homo sapiens) (P10276 whole entry, looked up): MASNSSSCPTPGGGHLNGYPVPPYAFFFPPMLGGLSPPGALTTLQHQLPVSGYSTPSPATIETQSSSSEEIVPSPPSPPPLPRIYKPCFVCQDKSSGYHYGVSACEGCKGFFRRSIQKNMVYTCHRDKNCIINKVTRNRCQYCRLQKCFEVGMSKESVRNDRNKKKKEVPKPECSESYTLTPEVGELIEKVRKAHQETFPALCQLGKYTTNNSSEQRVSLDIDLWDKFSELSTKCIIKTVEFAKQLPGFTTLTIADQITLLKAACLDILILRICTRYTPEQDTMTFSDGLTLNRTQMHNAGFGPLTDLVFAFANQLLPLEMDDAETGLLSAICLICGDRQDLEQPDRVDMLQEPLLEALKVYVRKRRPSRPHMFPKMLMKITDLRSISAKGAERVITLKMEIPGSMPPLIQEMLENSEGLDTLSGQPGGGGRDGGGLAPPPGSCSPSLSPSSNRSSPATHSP
Chain of Transcription factor E2F1 (Homo sapiens) (Q01094 whole entry, looked up): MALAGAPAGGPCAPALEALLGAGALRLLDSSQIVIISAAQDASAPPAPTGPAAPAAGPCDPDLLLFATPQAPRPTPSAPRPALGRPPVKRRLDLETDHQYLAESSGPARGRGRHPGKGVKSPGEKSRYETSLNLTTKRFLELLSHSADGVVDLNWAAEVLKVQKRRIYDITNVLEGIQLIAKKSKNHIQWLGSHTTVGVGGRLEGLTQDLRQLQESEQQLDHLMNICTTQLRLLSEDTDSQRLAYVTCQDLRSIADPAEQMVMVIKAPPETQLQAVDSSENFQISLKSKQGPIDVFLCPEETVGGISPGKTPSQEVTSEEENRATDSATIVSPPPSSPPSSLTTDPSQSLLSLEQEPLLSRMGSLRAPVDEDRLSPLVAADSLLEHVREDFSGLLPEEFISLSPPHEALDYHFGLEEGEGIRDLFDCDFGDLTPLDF
Chain of CCAAT/enhancer-binding protein beta (Homo sapiens) (P17676 whole entry, looked up): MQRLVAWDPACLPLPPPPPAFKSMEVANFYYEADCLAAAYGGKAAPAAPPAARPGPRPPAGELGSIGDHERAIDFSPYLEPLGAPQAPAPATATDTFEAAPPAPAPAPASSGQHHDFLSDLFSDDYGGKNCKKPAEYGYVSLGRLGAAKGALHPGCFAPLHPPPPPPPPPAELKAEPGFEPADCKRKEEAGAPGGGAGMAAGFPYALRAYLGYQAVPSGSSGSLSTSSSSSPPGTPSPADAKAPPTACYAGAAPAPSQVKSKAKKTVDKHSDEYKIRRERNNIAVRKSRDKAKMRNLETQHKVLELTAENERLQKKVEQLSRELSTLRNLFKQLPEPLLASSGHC

Clc1cccc(Cl)c1
not listed: [18] | [19]
inactive: all other assays above

O=C(O)C1(c2ccc3c(c2)OC[C@H](Cc2ccc(-c4ccccc4)cc2)[C@H]3O)CCCC1
active: [2] 108 µM | [3] 116 µM | [4] 111 µM | [5] 112 µM | [11] 19.7 µM
not listed: [16] | [19]
inactive: all other assays above

N#Cc1cccnc1
not listed: [9] | [13] | [18]
inactive: all other assays above

CN(C)C(=S)S
active: [1] 1.78 µM | [2] 12 µM | [3] 1.16 µM | [5] 0.0391 µM | [19] 26.2 µM | [9] 25.5 µM | [11] 25.9 µM
not listed: [13] | [18]
inactive: all other assays above

O=C(N[C@H]1CN2CCC1CC2)c1ccc2c(c1)OCCO2
active: [15] 72.7 µM
not listed: [11]
inactive: all other assays above

C[CH2][Hg][S]c1ccccc1C(=O)O
active: [7] 2.94 µM | [8] 2.23 µM | [9] 5.13 µM | [12] 4.81 µM | [13] 1.11 µM | [15] 6.19 µM | [17] 3.71 µM
inactive: [19] | [10] | [11] | [18] | [14] | [16]

O=C(NC(=O)c1c(F)cccc1F)Nc1ccc(Cl)cc1
inactive: [7] | [8] | [19] | [9] | [11] | [12] | [18] | [13] | [14]
active: [10] 19.6 µM
